# According to the supplement of paper PMC12632987:
# Over roughly 1,800 sequences, “median log2 fold change of GCK-ALFA target abundance (FLAG IP / Myc IP barcode read proportion)” has its median near 0.14; the lowest 2% begin near -0.84. Only a selection was taken, and the lowest values are over-represented in it overall.
# T1: TRAF2, Q12933
# T1 chain: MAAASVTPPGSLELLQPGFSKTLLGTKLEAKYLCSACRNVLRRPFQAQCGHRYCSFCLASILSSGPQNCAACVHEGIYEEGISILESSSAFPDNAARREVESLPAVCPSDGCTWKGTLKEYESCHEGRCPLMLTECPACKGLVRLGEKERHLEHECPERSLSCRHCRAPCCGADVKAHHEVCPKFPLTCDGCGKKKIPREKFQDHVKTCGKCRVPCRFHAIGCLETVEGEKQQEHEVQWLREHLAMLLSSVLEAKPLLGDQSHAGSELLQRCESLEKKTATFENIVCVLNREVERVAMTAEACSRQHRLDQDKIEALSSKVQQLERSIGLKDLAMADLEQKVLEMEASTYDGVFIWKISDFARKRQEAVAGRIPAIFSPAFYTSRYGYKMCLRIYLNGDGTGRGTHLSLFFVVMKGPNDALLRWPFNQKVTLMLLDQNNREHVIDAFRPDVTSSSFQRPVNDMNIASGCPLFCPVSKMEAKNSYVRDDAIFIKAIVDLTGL
# B1: traf2_out_11_131_660 (protein)
# chain: MDAVATARSAAERVDALLALAETLSPEERHRLALHALDTIEAVAEYLTSHVSTMTKEEVKEAARILREARDRVLALDPRVAPEAAEVEEAIKKLLEAAEE
# B2: traf2_out_12_161_940 (protein)
# chain: SSEHFQELSDVANKAFDKAQEIVDRVAEVSPALRPTFLAVARSLTLPVEEARAILDAAIAAHEAELTPEQLAEVRALGDELLAIQKEAQEEIKKIQEKYR
# B3: traf2_out_3_89_2294 (protein)
# chain: SMEQEKKLEEMRKRMEAYLRGFERSARWVARQMVADGMSLDTIRGVLEAARTALLEVLRESAEEAGLSPEQIEELVEEARERLERIVEEVVEEARREREA
# B4: traf2_out_16_171_1431 (protein)
# chain: SAEEKEKALKEEIDKERDDIIERMETAVEVTPLISKETGLTVEQIAKGFRSTMDDRIEALKKKYEEAAKTASEEVKKYMKERLEEIEKAKEEALKKILEI
# B5: traf2_out_13_95_1115 (protein)
# chain: SKELAEKIMEISDKALDQANALLDALEAKIKASGKLAPEVAAALAAAKKSTISTAIHTLKELAKKYPEFKADFEATIAQLEQIRRDAGREVAKLIKEEKE
# B6: traf2_out_16_104_1404 (protein)
# chain: AEAKQAEFDAIIAELEAIADKLQKIANKLYKLYLKADPETKVKLSDALVKASEARRAALEAAERAREARETGGDLAEARAALAKAKEEAAKVEKEVKELE
# B7: traf2_out_17_162_1515 (protein)
# chain: SALEEELAKLEKELKKIEKELKELKEKLKDLDKMSKEELTDLLVEASEARRRALELAERLEELKPEIGEERAGKLIAEARKLAEELQKIANKIYKKLEEK
# B8: traf2_out_14_149_1232 (protein)
# chain: SAEQEKLRAAAEINAEIAAALDEVLALLDAGKVEEAKALLRATIAELRARGAAHGITVSGLFVLEEILALLDTDVEAAKAAAAAARARARNAAEAFREMA
# B9: traf2_out_20_3_2202 (protein)
# chain: EELEKKLEEELEKAEELLKKAKELADPETAKKLDELIKRLKESRELSYEDRLVELSEIRREVLLLAQQAKAEGNEELAKVLEEAAEAINRAKNLVYKIIE
# B10: traf2_out_13_95_1184 (protein)
# chain: SEETKKKINEIADDMLEKVEKILTELAEKVKDDPEVKKAVEEIKKTAVTKGIHTAIGELKELAKKYPEYKELINEAIEKIEEIRREAGKKVAEILKEEEE
# B11: traf2_out_20_3_2107 (protein)
# chain: KELEEELEKELEEAIKLLEEAAKLADEETAKRLEELRKRVEASRELPYTDRLVALSEVRREVLALAQEAEAAGKEELAKVLEEAADELNKAMNLLMKIIE
# B12: traf2_out_15_48_1346 (protein)
# chain: DIEKEQKIASEIADDSDKLKDKVAKELEELQKKANPEEAAILDELIAAIRSGASLRTVRGLLLQAQPKFSPETAAKLKALAEEIDELIRENSKRYNEVLK
# B13: traf2_out_18_117_1795 (protein)
# chain: SEREEIIEELEELAERLGKAASELGKAVLDNWEKLTPEEKSEAMDVLADLSAVRRRAQELIHKIKTENIPVEEARKELEELKKEAEAALAAAEAKIARIK
# B14: traf2_out_9_108_2595 (protein)
# chain: MTEEEKEEETYEKILKLAKDFLERYDVSEELRADMEAAIEQAEKLRKEGEKRTANILIAISTARVAYEIGEEAVKDFLAELKKIDERSYNAAKRMVKLLK
# B15: traf2_out_13_95_1087 (protein)
# chain: SAETNAKINEIADKMMEKIEAILDKLSEEVADDPELKAEVEAAKELAITRGVNEAIHKLRELSKAHPEYKEKLDKAIDEIEKVKREASKEISKLLKEEKE
# B16: traf2_out_6_3_2532 (protein)
# chain: SHMSLLKDAKTVLENMGITTIEELKALVKAEVNAIKKLISRKDVDEADLAGARSVVALSRAMVEVAKETLPDFTEEDYEELNKLLEETEKLIKEREEKLK
# B17: traf2_out_17_178_1748 (protein)
# chain: NEEELKKIINEKNNEIADIAEKLAEEILKLAKEDPSISPETLALIEEARRNGSHNTAVALFLEASKNEETKKKVEELHKKASEEMNKLAKEREEAIEKYK
# B18: traf2_out_11_104_639 (protein)
# chain: LTREQAREFNDFAMAKEDEARAVAAELAAALEAAGETAAAARVRAALAHPGAGISTFRNLLEDLLPTLSPAAAAQARAAIARLAALQREVSAKLNELEAK
# B19: traf2_out_6_156_2377 (protein)
# chain: TKEEILKKAKEKIEKEIKKLAEASEEKKIKYISEIAGAVYKALQALREAGASVEEIKKAVEELKKVAEEEAKKAGLPEDTINLLLSSINAVGEVALREAE
# B20: traf2_out_17_178_1665 (protein)
# chain: TKEEERKKISELTDKLIDLAEAAADRALALAEREGDLSPEELAALREARRRGSATDVRALMRRWIPRLRSAAELGALLEEFEAEYRKLSKEIAEAYEKYE
# B21: traf2_out_11_155_731 (protein)
# chain: EKKEKARREIVDFAIEQGDELEAFVEALIKEVEKEDPELAKELRAVFEEHRKYSARSAALAAIDVLRKHGYEERAEELEKKIEEANKKASEFIKKIEEEL
# B22: traf2_out_20_38_2042 (protein)
# chain: EEEEKEEEQIELDVEIANEALDEVEERFAKWRAEGLSLEEIAERVKEEIRKAFKEAGLEEKLPEYLEQIDLVRDSPDAERLLERILARALALVRRKKREK
# B23: traf2_out_20_38_2026 (protein)
# chain: SMEEEEEKKLEELIKVAQEAYDEAEKKIEELKKEGKSIEEIAEIAKEEIERILSEEGLEEEKEELIEEVDLVLDSPDAERLIARILARAVALAHQKRLEK
# B24: traf2_out_20_38_2028 (protein)
# chain: SEEEEEKKRLEELIKVANEAYDKAEKKIAKLKAEGKTIEEIAEEAKEEVERILSEVGLEEEREELIEDIDRVLDSPDAERLIARILARAVALAYQKELQK
# B25: traf2_out_5_189_2315 (protein)
# chain: SAREEEQKALNEKAKEIGKEVTKLINEMKKEGKSWEEIAEKMLEKMKTLPVDDAALYSGIFYSIMLGEAIANNDEKLKEIAEKFREKAKELIKEKEKKEA
# B26: traf2_out_17_162_1608 (protein)
# chain: MELEEKLKKLKELLEELEKKLKRLEEKLKNIEKLSKEELSDLLVEASEARRKALEALEEIKKLKEKLDKEEYEKLSKRFEEIAEKFQRIANKFYKELEKK
# B27: traf2_out_3_89_2292 (protein)
# chain: SEERERKIRLARERAERYARGFEKSARRVAKEMLKEGYSLETLRGVLEAARTALVEVFREELRELGLSEEDIRELVEELERRLREIVEKVLEEAEKKRKE
# B28: traf2_out_20_3_2164 (protein)
# chain: SELEKKLEEELERALKLLKKAAELSDEETKKKLKELIERLKESRSLSPSDRLVVVSEVRREVLLLAQKAKAEGKEELAKLLEEAAEELNRAMQLLYEIIE
# B29: traf2_out_13_95_1191 (protein)
# chain: EEEKRKKYAERTNAIADELLDHADAKIAELEAATGDPELGAELRRVLDRGGVSALIHRIRELAKEDPAYREAYEAAAAELEAKRREAGRRVAEAEKEIEA
# Molecular target: T1, TRAF2, Q12933
# Test: median log2 fold change of GCK-ALFA target abundance (FLAG IP / Myc IP barcode read proportion) (log2 ratio); each designed protein is fused to an ALFA-tag nanobody in HEK293 cells to bring the named protein to FLAG-tagged glucokinase (GCK); Myc marks an untargeted standard; higher = target protein stabilised (more abundant)
# Settings: target protein: 3xFLAG-MCP-GCK-ALFA reporter; HEK293 landing pad (RPLP)
# How it was run: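 An ALFA-nanobody-fused binder library was recombined into HEK293 landing-pad cells and induced with 2 μg mL^−1 doxycycline. Cells were transfected with a plasmid expressing a FLAG-tagged target and a Myc-tagged standard. After 48 h, lysates underwent anti-FLAG and anti-Myc immunoprecipitation, and circular RNA barcodes were reverse transcribed, amplified and sequenced. Target abundance is the per-binder median log2 ratio of FLAG to Myc barcode read proportions. Barcodes needed ≥10^−7 proportion in both replicates, binders ≥3 barcodes per replicate, and a 10^−6 pseudocount was added; the two replicates were pooled.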
row,Binder,median log2 fold change
1,B1,0.0927
2,B2,-1.56
3,B3,-0.433
4,B4,0.175
5,B5,-0.178
6,B6,0.341
7,B7,0.222
8,B8,0.339
9,B9,-0.0195
10,B10,-0.726
11,B11,0.327
12,B12,0.203
13,B13,0.171
14,B14,-0.632
15,B15,0.249
16,B16,-1.3
17,B17,0.486
18,B18,0.214
19,B19,0.122
20,B20,0.057
21,B21,0.0471
22,B22,-0.0369
23,B23,-0.0149
24,B24,-0.966
25,B25,0.387
26,B26,-0.073
27,B27,-1.24
28,B28,-0.157
29,B29,0.242
